Laboratory results: PubChem BioAssay AID1159580 (chemical genetic matrix, 2015)
Values joined by “and” are separate entries in the source; they are usually repeats but may differ in a detail not shown here. Equal entries are not always repeated. Out of some 5,500 compounds screened, about 2,000 (36%) were called active. Another 18% or so got no clear call; they are omitted. No stated cut-off is given here; in the data, active means normalized growth mostly below about 0.91 (no sharp cut-off); inconclusive means no clear call, values can overlap the other calls; inactive means mostly above about 0.92. The list shows a part of the results.

Assay: chemical genetic growth profiling, strain panel (AID 1159580);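 further: tested at 20 µM; growth read once vehicle control cultures reached saturation at 30 °C; 1 = growth at the plate median or of vehicle wells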
Conditions: S. cerevisiae deletion strains, growth OD

Measured: normalized growth

CC1CCC2(OC1)OC1CC3C4CC[C@H]5C[C@@H](O)CC[C@]5(C)C4CC(=O)[C@]3(C)C1C2C (stereo partly specified)
inactive: locus YAL013W, strain DEP1, stronger effect = lower value 1.01 | locus YAL021C, strain ccr4, stronger effect = lower value 0.997 | locus YAL026C, strain drs2, stronger effect = lower value 1.03 | locus YAL030W, strain snc1, stronger effect = lower value 1.01 | locus YBL061C, strain skt5, stronger effect = lower value 1.02 | locus YBR009C, strain hhf1, stronger effect = lower value 0.983 | locus YBR021W, strain FUR4, stronger effect = lower value 0.991 | locus YBR023C, strain chs3, stronger effect = lower value 1.02 | locus YBR171W, strain sec66, stronger effect = lower value 1.02 | locus YBR229C, strain ROT2, stronger effect = lower value 1.01 | locus YBR231C, strain swc5, stronger effect = lower value 0.996 | locus YBR279W, strain paf1, stronger effect = lower value 1.01 | locus YCL011C, strain gbp2, stronger effect = lower value 1.04 | locus YCL016C, strain dcc1, stronger effect = lower value 1.01 | locus YCL029C, strain bik1, stronger effect = lower value 0.973 | locus YCL061C, strain MRC1, stronger effect = lower value 1.02 | locus YCL069W, strain vba3, stronger effect = lower value 1.02 | locus YCR088W, strain abp1, stronger effect = lower value 1.03 | locus YDL005C, strain med2, stronger effect = lower value 1.01 | locus YDL035C, strain GPR1, stronger effect = lower value 1.01 | locus YDL040C, strain nat1, stronger effect = lower value 1.01 | locus YDL074C, strain BRE1, stronger effect = lower value 0.974 | locus YDL101C, strain DUN1, stronger effect = lower value 1.01 | locus YDL134C, strain PPH21, stronger effect = lower value 1.01 | locus YDL185W, strain tfp1, stronger effect = lower value 0.981 | locus YDL192W, strain arf1, stronger effect = lower value 0.992 | locus YDR001C, strain nth1, stronger effect = lower value 1.01 | locus YDR069C, strain doa4, stronger effect = lower value 1 | locus YDR101C, strain arx1, stronger effect = lower value 0.974 | locus YDR137W, strain rgp1, stronger effect = lower value 1.02 | locus YDR150W, strain NUM1, stronger effect = lower value 1.01 | locus YDR159W, strain sac3, stronger effect = lower value 0.962 | locus YDR162C, strain NBP2, stronger effect = lower value 1.01 | locus YDR195W, strain ref2 1.04 | locus YDR297W, strain sur2, stronger effect = lower value 0.995 | locus YDR318W, strain mcm21, stronger effect = lower value 0.975 | locus YDR334W, strain swr1, stronger effect = lower value 1.01 | locus YDR335W, strain msn5, stronger effect = lower value 1.02 | locus YDR388W, stronger effect = lower value 0.982 | locus YDR392W, strain spt3, stronger effect = lower value 0.866 | locus YDR502C, strain sam2, stronger effect = lower value 0.98 | locus YEL003W, strain gim4, stronger effect = lower value 0.999 | locus YEL037C, strain rad23, stronger effect = lower value 1.02 | locus YEL061C, strain CIN8 (second series), stronger effect = lower value 1.01 | locus YEL061C, strain CIN8, stronger effect = lower value 1.01 | locus YER015W, strain faa2, stronger effect = lower value 1 | locus YER016W, strain bim1, stronger effect = lower value 1.01 | locus YER110C, stronger effect = lower value 0.978 | locus YER111C, strain swi4, stronger effect = lower value 1.01 | locus YER155C, strain BEM2 (second series), stronger effect = lower value 0.97 | locus YER155C, strain BEM2, stronger effect = lower value 1.01 | locus YER167W, strain BCK2, stronger effect = lower value 1.01 | locus YFR010W, strain ubp6, stronger effect = lower value 0.997 | locus YGL078C, strain dbp3, stronger effect = lower value 0.982 | locus YGL086W, strain mad1, stronger effect = lower value 0.998 | locus YGL167C, strain pmr1, stronger effect = lower value 1.01 | locus YGL173C, strain kem1, stronger effect = lower value 0.992 | locus YGL227W, strain vid30, stronger effect = lower value 1.02 | locus YGL240W, strain doc1, stronger effect = lower value 1 | locus YGL248W, strain PDE1, stronger effect = lower value 1.02 | locus YGL253W, strain hxk2, stronger effect = lower value 1.01 | locus YGR078C, strain PAC10, stronger effect = lower value 0.989 | locus YGR135W, strain pre9, stronger effect = lower value 0.987 | locus YGR229C, strain SMI1, stronger effect = lower value 1 | locus YGR252W, strain gcn5, stronger effect = lower value 0.992 | locus YHR013C, strain ard1, stronger effect = lower value 1.02 | locus YHR027C, strain rpn1, stronger effect = lower value 1.02 | locus YHR030C, strain SLT2, stronger effect = lower value 1.01 and 0.963 | locus YHR079C, strain IRE1 (second series), stronger effect = lower value 0.988 | locus YHR079C, strain IRE1, stronger effect = lower value 0.962 | locus YHR094C, strain hxt1, stronger effect = lower value 0.991 | locus YHR129C, strain ARP1, stronger effect = lower value 1 | locus YHR142W, strain chs7, stronger effect = lower value 1.03 | locus YHR200W, strain rpn10, stronger effect = lower value 0.987 | locus YIL066C, strain RNR3, stronger effect = lower value 1.01 | locus YIL073C, strain SPO22, stronger effect = lower value 0.983 | locus YIL125W, strain kgd1, stronger effect = lower value 0.989 | locus YIR030C, strain dcg1, stronger effect = lower value 0.984 | locus YJL092W, strain hpr5, stronger effect = lower value 1.01 | locus YJL095W, strain BCK1 (second series), stronger effect = lower value 1.01 | locus YJL095W, strain BCK1, stronger effect = lower value 1 and 0.964 | locus YJL115W, strain asf1, stronger effect = lower value 1.03 | locus YJL129C, strain trk1, stronger effect = lower value 1.04 | locus YJL134W, strain LCB3, stronger effect = lower value 1.01 | locus YJL154C, strain vps35, stronger effect = lower value 1.03 | locus YJL164C, strain tpk1, stronger effect = lower value 0.989 | locus YJL166W, strain qcr8, stronger effect = lower value 1 | locus YJL168C, strain set2, stronger effect = lower value 0.986 | locus YJL187C, strain SWE1 (second series), stronger effect = lower value 0.997 | locus YJR043C, strain POL32, stronger effect = lower value 1 | locus YJR066W, strain TOR1, stronger effect = lower value 0.927
